Data taken from PubChem BioAssay (NCI).
Compounds without any hit were thinned out: in the full panel of roughly 83,000, 20% have a hit.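 Compound tested at a single concentration for 48 hours in 96-well plates; a percent growth value below 10 was scored as active.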 A number with no mark means an inactive call. The source made the active and inactive calls.

Experiments:
Assay in all cases: NCI-60 one-dose screen, 48 h (100 = growth as untreated, 0 = no growth, -100 = all killed)
Conditions in all cases: 10 µM unless noted
SK-MEL-2 melanoma = tested on: SK-MEL-2 melanoma
EKVX NSCLC = tested on: EKVX NSCLC
SN12C renal = tested on: SN12C renal
UO-31 renal = tested on: UO-31 renal
TK-10 renal = tested on: TK-10 renal
ACHN renal = tested on: ACHN renal
CAKI-1 renal = tested on: CAKI-1 renal
A498 renal = tested on: A498 renal
CCRF-CEM leukemia = tested on: CCRF-CEM leukemia
MOLT-4 leukemia = tested on: MOLT-4 leukemia
SR leukemia = tested on: SR leukemia
RPMI-8226 leukemia = tested on: RPMI-8226 leukemia
OVCAR-8 ovarian = tested on: OVCAR-8 ovarian
OVCAR-5 ovarian = tested on: OVCAR-5 ovarian
OVCAR-4 ovarian = tested on: OVCAR-4 ovarian
SK-OV-3 ovarian = tested on: SK-OV-3 ovarian
IGROV1 ovarian = tested on: IGROV1 ovarian
OVCAR-3 ovarian = tested on: OVCAR-3 ovarian
HS 578T breast = tested on: HS 578T breast
NCI/ADR-RES ovarian = tested on: NCI/ADR-RES ovarian

Row | Compound | growth (SK-MEL-2 melanoma) | growth (EKVX NSCLC) | growth (SN12C renal) | growth (UO-31 renal) | growth (TK-10 renal) | growth (ACHN renal) | growth (CAKI-1 renal) | growth (A498 renal) | growth (CCRF-CEM leukemia) | growth (MOLT-4 leukemia) | growth (SR leukemia) | growth (RPMI-8226 leukemia) | growth (OVCAR-8 ovarian) | growth (OVCAR-5 ovarian) | growth (OVCAR-4 ovarian) | growth (SK-OV-3 ovarian) | growth (IGROV1 ovarian) | growth (OVCAR-3 ovarian) | growth (HS 578T breast) | growth (NCI/ADR-RES ovarian)
1 | COc1ccc(C(=O)/C=C/c2c(OC)cc(OC)cc2OC)c(OC)c1 | -9.11% (active) | 59.1% | 28.8% | 31.8% | 44.3% | 26.9% | -1.02% (active) | 13.8% | 9.01% (active) | 33.6% | 23.1% | 13% | 25.9% | 31.5% | 79.1% | 10.9% | 40.3% | -33.3% (active) | 54.1% | -21.9% (active)
2 | COc1ccc(C(O)c2cc3c(N)c(C(=O)Nc4cccc(OC)c4)sc3nc2C)cc1 (stereo not given) | 22.6% | 33.8% | 23.6% | 25% | 39.9% | 27% | 24.4% | -17% (active) | 7.53% (active) | 16.3% | 2.51% (active) | 6.06% (active) | 5.76% (active) | 23% | 36.5% | 19.5% | 15.4% | 0.638% (active) | 23.7% | 13.7%
3 | CC(=O)c1c(C)[nH]c(-c2nc3ccc(N4CCN(C)CC4)cc3[nH]2)c1-c1ccccc1 | 48.6% | 35.5% | 37.7% | 5.51% (active) | 23.9% | 19.4% | 7.67% (active) | 31.8% | 49.1% | 50.7% | 28.4% | 3.67% (active) | 45.6% | 34.8% | 33.4% | 20.5% | 23.8% | 28.8% | 9.13% (active) | 36.3%
4 | CCOC(=O)c1c(O)cc(-c2ccccc2)cc1-c1sc(N(C)Cc2ccccc2)nc1Cl | 101% | 101% | 97.3% | 96.8% | 108% | 97.2% | 87.9% | 108% | 96.3% | 94.4% | 93.4% | 95.2% | 97.8% | 89.4% | 102% | 95.7% | 108% | 106% | 88.6% | 102%
5 | CN1CCN(c2ccc3nc(-c4cc(C(C)(C)C)c(O)c(C(C)(C)C)c4)[nH]c3c2)CC1 | 82.5% | 86.4% | 88.2% | 61.3% | 90.5% | 87.3% | 68.6% | 90.5% | 14.5% | 39.6% | -14.5% (active) | -24.2% (active) | 94.1% | 91.6% | 75.9% | 83.9% | 88% | 74.4% | 71.9% | 86.8%
6 | O=c1[nH]nc(-c2ccc(Cl)cc2)cc1Cc1cccc([N+](=O)[O-])c1 | 174% | 39.8% | 89.1% | 71.7% | 147% | 98.3% | 80.8% | 106% | -7.68% (active) | 5.84% (active) | -44.9% (active) | 51.6% | 101% | 107% | 80% | 88.8% | 82.4% | 101% | 49.1% | 101%
7 | C[C@@H]1CN(Cc2ccc(/C=C/c3n[nH]c4ccc5nc(-c6cn[nH]c6C(F)(F)F)c6c(c5c34)CCCC6)cc2)C[C@H](C)O1 | 57.6% | 32.4% | 12.6% | 4.93% (active) | 32.5% | 10.8% | 1.97% (active) | 3.16% (active) | 15.4% | 12.6% | 7.98% (active) | 34.3% | 33.4% | 19.7% | 29.9% | 22.5% | 1.46% (active) | 38.2% | 3.34% (active) | 28.7%
8 | CN(C)Cc1c(-c2ccccc2)[nH]c2ccccc12 | 108% | 92.3% | 99.4% | 100% | 102% | 106% | 101% | 75.7% | 86.5% | 99.4% | 95.6% | 85.7% | 102% | 96.1% | 117% | 81.7% | 110% | 103% | 100% | 98.2%
9 | CCN(CC)CCCC(C)Nc1c2c(nc3ccc(OC)cc13)CCCC2 (stereo not given) | 128% | 91.2% | 84.4% | 76.6% | 111% | 96.4% | 93.7% | 73.5% | 95.5% | 94.7% | 93.6% | 100% | 105% | 90.2% | 103% | 119% | 98.1% | 102% | 93.5% | 96.8%
10 | COc1ccc(-c2nc(N/N=C/c3c[nH]c4ccccc34)nc(N3CCOCC3)c2C#N)cc1 | 97.8% | 99.8% | 92.2% | 63.7% | 104% | 76.1% | 98% | 51.2% | 56.9% | 55.6% | -2.03% (active) | 71.9% | 92.5% | 125% | 105% | 115% | 80.9% | 90.4% | 93.4% | 96.5%
11 | Cc1ccc(C2CC(c3cccc(Nc4ccncc4)c3)=NN2c2ccccc2)cc1 (stereo not given) | -64.6% (active) | -51.9% (active) | -93.1% (active) | -100% (active) | -83.6% (active) | -99.8% (active) | -94.6% (active) | 30.7% | -24.5% (active) | -26.8% (active) | -13.3% (active) | -48.7% (active) | -50.7% (active) | -93.4% (active) | -86.5% (active) | -31.4% (active) | -92.7% (active) | -89.2% (active) | -57.5% (active) | -72.8% (active)
12 | COc1ccc(/C=C/c2n[nH]c3ccc(N4CCOC4=O)cc23)cc1 | 11.7% | 8.71% (active) | 24% | -45.7% (active) | -9.71% (active) | 6.86% (active) | 4.59% (active) | -19.6% (active) | -17% (active) | 4.38% (active) | 2.85% (active) | -14.9% (active) | 19.3% | 14.1% | 40% | 25.2% | 8.62% (active) | 4.56% (active) | 2.93% (active) | 15.6%
13 | CC(=O)c1c[nH]c2ccc(-c3ccnc(Nc4ccc(NC(=O)c5cccc(F)c5)c(CN5CCOCC5)c4)n3)cc12 | -15.6% (active) | -24.1% (active) | -4.7% (active) | 2.38% (active) | 1.22% (active) | -12.1% (active) | -1.58% (active) | -62.8% (active) | 2.24% (active) | 1.65% (active) | 4.05% (active) | -25.9% (active) | 8.7% (active) | -4.49% (active) | -18.9% (active) | 17.8% | 1.06% (active) | -8.81% (active) | -20.1% (active) | 1.76% (active)
14 | Nc1nc(N)nc(NCc2ccccc2)n1 | 112% | 99.3% | 98.4% | 91.1% | 95.8% | 106% | 99.7% | 105% | 109% | 95.4% | 89% | 107% | 117% | 103% | 128% | 115% | 109% | 105% | 120% | 100%
